ALDH1A1 block = ALDH1A1 (human) enzyme inhibition; Purified ALDH1A1, NADH fluorescence, propionaldehyde substrate; Potency, µM (titrated, usually from 75.3 µM), usual class: inhibitors; hit rate 7.3% among 220,000; AID 1030; P00352
Lamin A splicing = modulators of lamin A splicing | HeLa LMNA splicing GFP/RFP minigene ratio, 48 h | Potency, µM (doses to about 46.1 µM), hits mostly inhibitors | hit rate 0.01% among 200,000 | AID 1487; active = well fitted inhibition curve with a large enough effect in the signal ratio, with a control signal flat, not every such curve was filed as active; inconclusive = small, poorly fitted or top-dose-only effect, or effect the other way, or a change in a side signal; the % refers to the signal ratio
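Read-out is the ratio of GFP to DsRed2 object intensity, acquired by 488 nm laser-scanning cytometry on HeLa lamin A-EGFP minigene reporter cells. Compound incubation 48 hrs at 37 °C in Opti-MEM with 2% FBS; DMSO 0.5% final.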
HPGD block = inhibitors of human 15-hydroxyprostaglandin dehydrogenase (HPGD); P15428; purified HPGD, NADH fluorescence kinetic, PGE2 substrate; Potency, µM, actives largely listed as inhibitors; hit rate 4.3% among 150,000; AID 894
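NADH formation kinetics: reaction with 30 uM PGE2 and 1 mM NAD+ (final), 20 nM enzyme, Tris-HCl pH 8 with Tween 20, after 15 min compound preincubation at room temperature. Fluorescence change, last versus first of five reads.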
ALOX12 inhib = blocks human 12-lipoxygenase activity. P18054. purified 12-hLO, xylenol orange hydroperoxide absorbance. Potency, µM (top dose mostly 57.1 µM), actives largely listed as inhibitors. hit rate 0.12% among 150,000; active = well fitted inhibition curve with a large enough effect; inconclusive = small, poorly fitted or top-dose-only effect; also: nearly all actives have a fitted effect of over 55% in size
Target sequence (P18054 whole entry, looked up): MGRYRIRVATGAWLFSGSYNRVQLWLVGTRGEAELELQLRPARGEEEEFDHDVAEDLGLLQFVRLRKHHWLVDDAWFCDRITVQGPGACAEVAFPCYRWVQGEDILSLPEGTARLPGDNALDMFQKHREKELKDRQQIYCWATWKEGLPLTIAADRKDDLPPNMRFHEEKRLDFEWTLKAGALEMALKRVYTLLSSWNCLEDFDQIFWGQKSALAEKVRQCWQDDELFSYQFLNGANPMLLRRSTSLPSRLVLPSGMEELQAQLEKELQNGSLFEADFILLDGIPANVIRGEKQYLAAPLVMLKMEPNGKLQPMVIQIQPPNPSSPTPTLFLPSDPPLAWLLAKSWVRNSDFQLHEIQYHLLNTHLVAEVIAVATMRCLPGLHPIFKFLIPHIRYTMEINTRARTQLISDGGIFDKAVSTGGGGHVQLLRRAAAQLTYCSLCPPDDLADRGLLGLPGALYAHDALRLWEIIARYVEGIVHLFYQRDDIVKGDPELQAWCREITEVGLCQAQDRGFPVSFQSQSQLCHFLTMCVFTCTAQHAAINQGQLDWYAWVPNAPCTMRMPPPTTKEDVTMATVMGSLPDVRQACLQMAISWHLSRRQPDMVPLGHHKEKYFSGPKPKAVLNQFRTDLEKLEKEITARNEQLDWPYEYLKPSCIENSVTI
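Hydroperoxide formation by human 12-lipoxygenase from 40 uM arachidonic acid was followed colorimetrically via ferric-xylenol orange complex, using the 573/405 nm absorbance ratio. Enzyme concentration was 150 nM, with 30 min reaction at room temperature.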
PNC assembly inh = blocks assembly of the perinucleolar compartment | PC3M PTB-GFP, PNC prevalence imaging, 16 h; hits give low values | activity change (PNC), negative = inhibition, % at 10 µM | hit rate 3.1% among 140,000 | AID 2417;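 active = readout at or below -70, meaning at least 70% loss of cells showing the perinucleolar compartment, a nuclear body marking cancer cells; inconclusive = readout between -30 and a set limit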
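PC3M cells stably expressing PTB-GFP, 750–1000 cells/well, treated 16 h at 37 °C with compound (23 nl of library stock), in duplicate. After paraformaldehyde fixation and Hoechst stain, imaged at 20x; PNC prevalence scored by image analysis.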
Each line names hits and unclear results; the compound was inactive in the other large screens. Only some compounds are listed: those with a hit (about 10% of all), similar ones and a draw of the others. Unless noted, calls follow the shape of the dose curve; as a rule, active = well fitted inhibition curve with a large enough effect (not every such curve was filed as active); inconclusive = small, poorly fitted or top-dose-only effect, or another doubt; inactive = no such curve, though single readings can be large or run the other way.

CC(=O)Nc1ccc2c(c1)OCCO2	PNC assembly inh inconclusive
Cc1ccccc1C(=O)c1cccn1CC(=O)N1CCCCCC1	ALDH1A1 block 4µM, Lamin A splicing inconclusive (no result: HPGD block)
CCOC(=O)c1c(Nc2ccccc2N)cc(C)nc1C	PNC assembly inh -107
O=C(NCc1cccnc1)c1cccc2c1C(=O)N(C1CCCCC1)C2	PNC assembly inh -100.0
CC1(C)C[C@@H]2C(=O)CCC3O[C@@]3(C)CCC21 (some centres not stated)	none (no result: PNC assembly inh)
CCCn1c(-c2ccc(F)cc2)nc2c(NCCCN(C)C)nc(C)nc21	ALDH1A1 block inconclusive (no result: Lamin A splicing, PNC assembly inh)
CCOc1ccc(NC(=O)CC(C)O)cc1 (configuration not stated)	none (no result: ALDH1A1 block, HPGD block, ALOX12 inhib, PNC assembly inh)
Cc1ccc(NC(=O)CN2C(=O)c3cccnc3Oc3ccc(Cl)cc32)cc1	none (no result: ALDH1A1 block, HPGD block, ALOX12 inhib, PNC assembly inh)
COC(=O)c1n[nH]n(-c2cc(Cl)cc(Cl)c2)c1=O	ALDH1A1 block 10µM (no result: Lamin A splicing, HPGD block, ALOX12 inhib, PNC assembly inh)
O=C(CSc1nc2c(c(=O)[nH]1)CCC2)Nc1cccc(Cl)c1	HPGD block 14.1µM
Cc1ccc(Nc2nnc(SCC(=O)Nc3cccc(S(=O)(=O)N4CCCCC4)c3)s2)cc1	Lamin A splicing inconclusive
CCOC(=O)c1c(NC(=O)c2cnn3c2NC(c2cccc(OC)c2)CC3C(F)(F)F)sc2c1CCCC2 (configuration not stated)	Lamin A splicing inconclusive, HPGD block inconclusive
CCOC(=O)C1CCCN(S(=O)(=O)c2ccccc2)C1 (configuration not stated)	none
O=C(c1ccc(Cn2cc(Br)cn2)o1)n1cccn1	PNC assembly inh -83.2
CC(=O)Nc1ccc(S(=O)(=O)NCC2CCC(C(=O)N3CCCCCC3)CC2)cc1 (configuration not stated)	ALDH1A1 block 22µM, HPGD block 7.1µM
O=C1C(NS(=O)(=O)c2cccs2)=C(N2CCN(c3ccccc3)CC2)C(=O)c2ccccc21	ALDH1A1 block 3.5µM, PNC assembly inh inconclusive
Cc1ccc(/C=N/N2CCN(c3ccccn3)CC2)cc1	Lamin A splicing inconclusive (no result: HPGD block, ALOX12 inhib, PNC assembly inh)
CCC(CO)NCC#Cc1ccccc1 (configuration not stated)	none (no result: HPGD block, ALOX12 inhib, PNC assembly inh)
O=C(NN1C(=O)C2C3C=CC(O3)C2C1=O)c1cccc(Br)c1 (configuration not stated)	ALDH1A1 block 28µM (no result: HPGD block, ALOX12 inhib, PNC assembly inh)
Cc1nc(NC(=O)c2ccccc2)sc1-c1csc(Nc2ccc(Cl)cc2)n1	ALDH1A1 block inconclusive, PNC assembly inh inconclusive
C=CC[C@@H]1C=C[C@@H](O/N=C(/C)CCC(=O)OC[C@@H]2O[C@H](C#Cc3ccccc3)C=C[C@@H]2Oc2ccc(C)cc2)[C@@H](CO)O1	none (no result: Lamin A splicing, HPGD block, ALOX12 inhib, PNC assembly inh)
CCN(CC)CCNC(=O)C(=O)NCC(c1cccnc1)N1CCN(c2ccccc2)CC1 (configuration not stated)	none (no result: ALDH1A1 block, HPGD block, ALOX12 inhib, PNC assembly inh)
COc1cccc(C2=CC(c3cc(OC)ccc3OC)n3nnnc3N2)c1 (configuration not stated)	ALDH1A1 block 25µM, Lamin A splicing inconclusive
CCOC(=O)C1CCN(C(=S)Nc2ccc(C)cc2)CC1	none (no result: HPGD block, ALOX12 inhib, PNC assembly inh)
COc1ccc(N2CC(c3nc(-c4cc(OC)c(OC)c(OC)c4)no3)CC2=O)cc1Cl (configuration not stated)	none (no result: ALDH1A1 block, HPGD block, ALOX12 inhib, PNC assembly inh)
COc1ccc(-n2c(=O)c3c4c(sc3n(Cc3c(F)cccc3Cl)c2=O)CN(C(C)=O)CC4)cc1OC	none (no result: ALDH1A1 block, HPGD block, ALOX12 inhib, PNC assembly inh)
O=C(CSc1nnc(-c2ccncc2)n1Cc1ccco1)Nc1nccs1	PNC assembly inh -100
CNC(=O)C1CCC(Cn2c(=O)c3sccc3n(CC(=O)N3CCC(C)CC3)c2=O)CC1 (configuration not stated)	none (no result: ALDH1A1 block, HPGD block, ALOX12 inhib, PNC assembly inh)
COc1ccccc1Nc1nnc(SCC2CCCCO2)s1 (configuration not stated)	ALDH1A1 block 31.6µM (no result: Lamin A splicing, HPGD block, ALOX12 inhib, PNC assembly inh)
CCC(=O)N1CCc2cc(CNS(=O)(=O)c3cc(Cl)ccc3OC)ccc21	none (no result: ALDH1A1 block, HPGD block, ALOX12 inhib, PNC assembly inh)
CCc1ccc(-c2nc(CN3CCC(C(=O)NCc4ccccc4OC)CC3)c(C)o2)cc1	ALDH1A1 block inconclusive, Lamin A splicing inconclusive, PNC assembly inh -97.5
CCOC(=O)C1CCCN(S(=O)(=O)c2ccc(NC(C)=O)cc2)C1 (configuration not stated)	ALDH1A1 block 2.82µM (no result: HPGD block, ALOX12 inhib, PNC assembly inh)
Cc1cc2n(n1)SC(Nc1ccccc1)N2 (configuration not stated)	ALDH1A1 block 25.1µM
COc1cc(OC)c(N2CC34C=CC(O3)C(C(=O)O)C4C2=O)cc1Cl (configuration not stated)	PNC assembly inh -92
CC(C)Nc1nnc(SCC(=O)Nc2ccc3c(c2)C(=O)c2ccccc2C3=O)s1	ALDH1A1 block 7.94µM, Lamin A splicing inconclusive, PNC assembly inh inconclusive
COc1cc(OC)cc(C(=O)N2CCN(Cc3ccccc3C(F)(F)F)CC2)c1	ALDH1A1 block 14µM, PNC assembly inh inconclusive (no result: HPGD block)
Cc1ccc2nc(-c3ccc(NC(=O)COC(=O)c4ccc(=O)[nH]c4)cc3)sc2c1	ALDH1A1 block 3.55µM, HPGD block inconclusive
